# Assay results taken from PubChem BioAssay (NCATS).
# Records with an inconclusive call do not appear. Entries that show only a call come without a potency. Activity calls are given as the source filed them. The call rests on the fitted dose curve; in most records, active means well fitted cell-killing curve with a large enough effect; inconclusive means small, poorly fitted or top-dose-only effect, or effect the other way, or another doubt; inactive means no such curve, though single readings can be large or run the other way.
# Experiment: Identifying Small Molecule Inhibitors of Pancreatic Cancer Stem Cells (Panc1, Adherent) (AID 1259362)
# Conditions: Potency: viability; series mostly up to 46.1 µM
# Text: Progenitor-like cancer cells, often referred to as cancer stem cells (CSC), are believed to be the drivers of therapeutic resistance and rapid recurrence. CSCs are postulated to reside in specific niches characterized by low oxygen tension, limited nutrient supply, and high redox load. Selectively targeting CSC, alone or in combination with cytotoxic agents, as a means to produce durable remissions is an appealing concept. Modeling these cells in in vitro setting is an important step in finding new therapies and/or targets. Multiple reports highlight that forcing cells in culture into 3-dimensionaly architectures (spheroids) re-establishes key progenitor-like transcriptional signatures. Pancreatic cancer is among the diseases with the most dismal outlook which is driven, largely, by recurance following front-line therapies. […] In hopes of deriving new insight into the targeting of these pancreatic CSCs we examined three established pancreatic cancer cell lines in cytotoxicity assays versus a collection of approved and investigational drugs. Importantly, we screened these lines as traditional monolayer (2D) and spheroid (3D) formats to gain an appreciation of agents with differential activity.
# Multicellular tumor spheroids from Panc1, MiaPaCa-2, and the primary low-passage tissue culture line SB.06 were seeded in stem cell media (SCM) in nonadherent 6-well plates coated with hydrogel (Corning Life Sciences, Chelmsford, Mass) and pancreatic spheres generated for 14 days before screening. Cells were seeded into 1536-well solid-bottom white tissue culture treated Greiner Bio One Plates (789173-F) using a MultiDrop Combi (Thermofisher Scientific) dispenser and a small sterile cassette. One column was media alone to be used as a :"no cells" control. The plates were then covered with sterilized stainless steel gasketed lids from Kalypsys. After allowing cells to attach for 4 hours, 23 nL of test compound or control (negative control DMSO and positive control 9.2 uM Bortezomib-final) were added from a 1536-well polypropylene compound source plate to each well using a 1536 head pin tool from Kalypsys. Cells were then incubated for 48 hours at 37C, 95% relative humidity and 5% CO2. After 48 hours, plates were removed from the incubator and 3 uL of CellTiter-Glo (Promega) was added using an Aurora Flying Reagent Dispenser Bioraptor. Plates were incubated at room temperature for 10 minutes prior to reading the luminescence on the Viewlux (PerkinElmer). The relative luciferase units are used to calculate the percent activity using the activity of DMSO in the cells and no cells columns for normalization of no inhibition and full inhibition respectively.
# Potency means the concentration at half of the fitted maximal effect.
row,Compound,Potency
1,CCC(C)N(C)C(=O)c1cc2ccccc2c(-c2ccccc2Cl)n1 (stereo not given),inactive
2,Cc1c(C)c2c(c(C)c1O)CCC(C)(COc1ccc(CC3SC(=O)NC3=O)cc1)O2 (stereo not given),inactive
3,Cc1cccc(-c2[nH]c(C(C)(C)C)nc2-c2ccc3nccnc3c2)n1,inactive
4,CC[C@H](Nc1ncnc2nc[nH]c12)c1nc2cccc(F)c2c(=O)n1-c1ccccc1,inactive
5,COc1ccc(C2=N[C@H](c3ccc(Cl)cc3)[C@H](c3ccc(Cl)cc3)N2C(=O)N2CCNC(=O)C2)c(OC(C)C)c1,inactive
6,CNC(=O)c1ccc(N2C(=S)N(c3ccc(C#N)c(C(F)(F)F)c3)C(=O)C2(C)C)cc1F,inactive
7,COc1ccc2c3n(c(=NC(=O)c4cccnc4)nc2c1OC)CCN3,2350 nM (active)
8,CCOc1cc(C(=O)Nc2ccc(Cl)c(-c3nc4ccccc4[nH]3)c2)cc(OCC)c1OCC,inactive
9,CCc1cc(Nc2nccc(-c3c(-c4ccc(OC)c(C(=O)Nc5c(F)cccc5F)c4)nc4ccccn34)n2)c(OC)cc1N1CCC(N2CCN(S(C)(=O)=O)CC2)CC1,inactive
10,CCn1c(-c2nonc2N)nc2cnc(Oc3cccc(NC(=O)c4ccc(OCCN5CCOCC5)cc4)c3)cc21,inactive
11,CCCCCCCc1ccc(CCc2cccc(O)c2C(=O)O)cc1,inactive
12,O=C(O)c1ccc(-c2c[nH]c3ccc(-c4ccccc4)cc23)cc1C1CCCC1,inactive
13,COc1cccc2cc(-c3nc(C4CCC(C(=O)O)CC4)n4ncnc(N)c34)[nH]c12 (stereo not given),inactive
14,C[C@]12CCC(=O)C=C1CC[C@@H]1[C@@H]2[C@@H](O)C[C@@]2(C)[C@H]1CC[C@]2(O)C(=O)CO,inactive
15,CC(=O)NC(C)c1ccc(Oc2ccc(OC(C)C)cc2)cc1 (stereo not given),4690 nM (active)
16,CNCc1ccc(-c2[nH]c3cc(F)cc4c3c2CCNC4=O)cc1,inactive
17,COc1ccc(CC2=NN3C([C@@H](CCc4ccccc4)[C@@H](C)O)=NC(C)C3C(=O)N2)cc1OC (stereo not given in full),inactive
18,Cc1csc(NC(=O)c2sc3nc4c(c(C(F)(F)F)c3c2N)CCC4)n1,inactive
19,NC(=O)C1CCCc2c1[nH]c1ccc(Cl)cc21 (stereo not given),inactive
20,COc1cc2nccc(Oc3ccc(NC(=O)NC4CC4)c(Cl)c3)c2cc1C(N)=O,inactive

row,Compound,Potency
1,COc1cc2c(cc1OC)CN(CCc1ccc(NC(=O)c3cccc4c(=O)c5cccc(OC)c5[nH]c34)cc1)CC2,inactive
2,Cc1ccnc(NS(=O)(=O)c2ccc(NC(=O)Nc3ccc(S(=O)(=O)Nc4nccc(C)n4)cc3)cc2)n1,23.5 nM (active)
3,Cc1cc2c(F)c(Oc3ncnn4cc(OC[C@@H](C)O)c(C)c34)ccc2[nH]1,inactive
4,COc1ccccc1-c1cccc(-c2c(O)c3cc(C#N)c(Cl)cc3[nH]c2=O)c1,1180 nM (active)
5,CCCc1nc2c(C)cc(-c3nc4ccccc4n3C)cc2n1Cc1ccc(-c2ccccc2C(=O)O)cc1,inactive
6,O=c1[nH]c(-c2ccc(C(F)(F)F)cc2)nc2c1CSCC2,inactive
7,CCOC(=O)N[C@@H]1CC[C@@H]2[C@@H](C1)C[C@H]1C(=O)O[C@H](C)[C@H]1[C@@H]2C=Cc1ccc(-c2cccc(F)c2)cn1,inactive
8,OC[C@H](Cc1ccccc1)Nc1nc(Oc2ccc3c(c2)CCC3)nc2c1ncn2Cc1ccc(-c2ccccc2)cc1,1320 nM (active)
9,CCOc1ccn(-c2ccc(F)cc2)c(=O)c1C(=O)Nc1ccc(Oc2ccnc(N)c2Cl)c(F)c1,6620 nM (active)
10,CC(C)c1onc(-c2c(Cl)cccc2Cl)c1COc1ccc(/C=C/c2cccc(C(=O)O)c2)c(Cl)c1,inactive
11,CN([C@@H](Cc1ccc(OS(=O)(=O)c2cccc3cnccc23)cc1)C(=O)N1CCN(c2ccccc2)CC1)S(=O)(=O)c1cccc2cnccc12,inactive
12,O=C1CCCC2=C1C(c1[nH]ncc1Cl)N=C(Nc1nc3ccccc3o1)N2 (stereo not given),inactive
13,CCC(C)n1ncn(-c2ccc(N3CCN(c4ccc(OC[C@H]5CO[C@](Cn6cncn6)(c6ccc(Cl)cc6Cl)O5)cc4)CC3)cc2)c1=O (stereo not given in full),inactive
14,COc1ccc(CCN2CCN(CCCc3ccccc3)CC2)cc1OC,inactive
15,Nc1ncnc2nc(-c3ccc(N4CCOCC4)nc3)cc(-c3cccc(Br)c3)c12,inactive
16,O=C(O)CCc1ccc(NCc2cccc(Oc3ccccc3)c2)cc1,inactive
17,O=S(=O)(N=Cc1c(O)ccc2ccccc12)c1cccs1,inactive
18,C/C(=C\C(=O)Nc1ccccc1C(=O)O)c1ccc2ccccc2c1,inactive
19,Nc1cccc(S(=O)(=O)N2CCCN(S(=O)(=O)c3ccc4c(c3)OCCO4)CC2)c1,inactive
20,c1ccc(-c2nn3c(c2-c2ccnc4cc(OCCN5CCOCC5)ccc24)CCC3)nc1,inactive
